Test [1] can be described thus: ATG_PXRE_CIS: Attagene CIS-FACTORIAL HepG2 Assay for human Pregnane X Receptor Element (PXRE) (AID 2282957). As to conditions: HepG2 Attagene CIS-FACTORIAL PXRE reporter, mRNA; actives raise or lower the signal. The essentials:
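HepG2 cells transiently transfected with cis-regulated multiple reporter transcription units; endogenous factor activity measured as reporter mRNA 24 h after dosing. RT-PCR, fluorescent primer extension, HpaI digestion, capillary electrophoresis; bidirectional fit versus DMSO baseline.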

Test [2] in a line: ATG_PPRE_CIS: Attagene CIS-FACTORIAL HepG2 Assay for human Peroxisome Proliferator-activated Response Element (PPRE) (AID 2282958). As to conditions: HepG2 PPRE cis-element reporter, Attagene transcription factor profiling; actives raise or lower the signal. The method, boiled down: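 HepG2, transient MRTU transfection (cis promoter elements, endogenous TFs). 24 h dosing. RNA → oligo(dT) RT → PCR → 6-FAM primer extension → HpaI digest → CE. Bidirectional fit vs DMSO.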

Test [3] can be described thus: ATG_RORE_CIS: Attagene CIS-FACTORIAL HepG2 Assay for human RAR-related Orphan Receptor Element (RORE) (AID 2282959). The conditions noted are these: HepG2 Attagene cis-factorial RORE reporter, mRNA; actives raise or lower the signal. The method, boiled down: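 Transient MRTU transfection of human HepG2 liver cells (FuGene 6); 24 h compound exposure; TriZol RNA, oligo(dT) RT, PCR, FAM labeling, HpaI cut, CE fragment analysis. DMSO = negative control/baseline.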

The nature of test [4]: ATG_Sox_CIS: Attagene CIS-FACTORIAL HepG2 Assay for human SRY-box transcription factor (SOX) (AID 2282960). As to conditions: HepG2 Attagene cis-factorial SOX reporter, mRNA; actives raise or lower the signal. The essentials: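 Endogenous factor activity in human liver HepG2 cells carrying transfected cis-regulated reporter units. RNA taken 24 h post-dose, reverse-transcribed, PCR-amplified and sized by capillary electrophoresis. Gain or loss of signal fitted relative to DMSO.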

In test [5] the target is Transcription factor Sp1 (Homo sapiens) (UniProt P08047). The test is described as follows: ATG_Sp1_CIS: Attagene CIS-FACTORIAL HepG2 Assay for human Specificity Protein 1 (Sp1) (AID 2282961). The conditions noted are these: HepG2 Sp1 cis-reporter transcription, actives raise or lower the signal. The method, boiled down:
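Transient MRTU-transfected HepG2, 24 h compound exposure. Total RNA → oligo(dT) RT → PCR of reporter → 6-FAM primer extension → HpaI digest → CE. Endpoint fitted both directions vs DMSO.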

Test [6] can be described thus: ATG_SREBP_CIS: Attagene CIS-FACTORIAL HepG2 Assay for human Sterol Regulatory Element Binding (SREBP) (AID 2282962). As to conditions: HepG2 Attagene cis-factorial SREBP reporter, mRNA; actives raise or lower the signal. The essentials: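 Transfected HepG2 (cis-regulated reporter library, endogenous TFs) → compound 24 h → total RNA → oligo(dT) RT → reporter-specific PCR → FAM primer extension, HpaI cut → CE fluorescence. Fit bidirectional vs DMSO.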

For test [7], the target named is Signal transducer and activator of transcription 3 (Homo sapiens) (UniProt P40763). The test is described as follows: ATG_STAT3_CIS: Attagene CIS-FACTORIAL HepG2 Assay for human Signal Transducer and Activator of Transcription 3 (STAT3) (AID 2282963). The conditions noted are these: HepG2, Attagene cis-factorial STAT3 reporter transcription; actives raise or lower the signal. The method, boiled down: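 HepG2 cells transiently transfected with multiple cis-element-driven reporter units report endogenous transcription factor activity. After 24 h compound exposure, reporter mRNA is measured by RT-PCR, 6-FAM labelling, HpaI digestion and capillary electrophoresis. Fitted bidirectionally versus DMSO.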
Sequence of Signal transducer and activator of transcription 3 (Homo sapiens) (P40763 whole entry, looked up): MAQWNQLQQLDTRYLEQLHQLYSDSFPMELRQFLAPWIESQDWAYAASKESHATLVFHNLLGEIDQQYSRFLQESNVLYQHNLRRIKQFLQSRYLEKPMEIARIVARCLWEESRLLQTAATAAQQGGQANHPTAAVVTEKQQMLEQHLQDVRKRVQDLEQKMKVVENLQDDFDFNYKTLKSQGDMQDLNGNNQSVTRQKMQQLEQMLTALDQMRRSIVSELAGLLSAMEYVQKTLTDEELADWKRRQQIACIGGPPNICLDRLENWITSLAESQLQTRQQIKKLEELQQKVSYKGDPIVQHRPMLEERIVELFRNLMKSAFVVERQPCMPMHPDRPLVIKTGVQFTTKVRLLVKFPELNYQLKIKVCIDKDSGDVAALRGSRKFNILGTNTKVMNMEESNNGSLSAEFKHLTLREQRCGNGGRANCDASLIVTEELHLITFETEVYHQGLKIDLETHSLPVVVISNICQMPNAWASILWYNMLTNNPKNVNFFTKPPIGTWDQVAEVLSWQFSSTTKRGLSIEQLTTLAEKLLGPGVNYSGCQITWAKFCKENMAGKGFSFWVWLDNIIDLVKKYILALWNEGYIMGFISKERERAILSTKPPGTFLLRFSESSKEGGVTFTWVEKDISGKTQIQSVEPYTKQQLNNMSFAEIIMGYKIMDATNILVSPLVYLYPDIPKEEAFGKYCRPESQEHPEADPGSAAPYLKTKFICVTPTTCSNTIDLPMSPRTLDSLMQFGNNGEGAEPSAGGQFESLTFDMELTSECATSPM

Test [8] is described as follows: ATG_TA_CIS: Attagene CIS-FACTORIAL HepG2 Assay for human TA Basal Promoter (AID 2282964). As to conditions: HepG2 Attagene CIS-factorial TA basal promoter reporter; actives raise or lower the signal. The essentials: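 Read-out: fluorescent reporter-transcript fragments resolved by capillary electrophoresis after RT-PCR and HpaI digestion. Source: HepG2 cells carrying transiently transfected multi-reporter cis constructs, treated 24 h. Endpoint fitted bidirectionally relative to DMSO.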

Test [9] can be described thus: ATG_TCF_b_cat_CIS: Attagene CIS-FACTORIAL HepG2 Assay for human T-Cell-Factor with beta-catenin (TCF/b-cat) (AID 2282965). As to conditions: HepG2 TCF/beta-catenin cis-reporter transcription, actives raise or lower the signal. The essentials:
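HepG2, transient MRTU transfection, cis-element-driven reporters (endogenous TFs). 24 h compound exposure. Readout: reporter mRNA by RT-PCR + 6-FAM primer extension, HpaI digest, capillary electrophoresis. Gain/loss fit vs DMSO baseline.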

Test [10] can be described thus: ATG_TAL_CIS: Attagene CIS-FACTORIAL HepG2 Assay for human TAL Basal Promoter (AID 2282966).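 Further: background control endpoint measuring basal TAL promoter reporter mRNA not a specific factor.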 The conditions noted are these: HepG2 Attagene cis-factorial TAL promoter reporter; actives raise or lower the signal. The method, boiled down: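 HepG2 cells were transiently transfected with promoter-driven multiplexed reporter units and dosed for 24 h. Reporter mRNA was measured by RT-PCR with capillary electrophoresis fluorescence; bidirectional fits used DMSO as baseline, serving as a background control.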

Test [11] can be described thus: ATG_TGFb_CIS: Attagene CIS-FACTORIAL HepG2 Assay for human Transforming Growth Factor (TGF) (AID 2282967). The conditions noted are these: HepG2 Attagene CIS TGFb reporter, mRNA transcription; actives raise or lower the signal. The method, boiled down: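 Transient MRTU transfection of HepG2 (FuGene 6). Dose 24 h. TriZol RNA, oligo(dT) RT, PCR, 6-FAM primer extension, HpaI cut, CE. Bidirectional fit, DMSO = baseline.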

Test [12] is described as follows: ATG_VDRE_CIS: Attagene CIS-FACTORIAL HepG2 Assay for human Vitamin D Receptor Element (VDRE) (AID 2282968). As to conditions: HepG2 VDRE cis-reporter transcription, actives raise or lower the signal. The essentials:
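Transiently transfected HepG2 cells carrying cis-regulated reporter transcription units were exposed for 24 h. Reporter mRNA was measured by RT-PCR with fluorescent labelling and capillary electrophoresis, and fitted in both directions against DMSO.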

Test [13] concerns the target Estrogen receptor (Homo sapiens) (UniProt P03372). The test is described as follows: ATG_ERa_TRANS: Attagene TRANS-FACTORIAL HepG2 Assay for human Estrogen Receptor alpha (ERa) (AID 2282970; active means hit-call score of the fitted dose curve at least 0.9, where 1 is the maximum). The conditions noted are these: HepG2 Attagene TRANS ERa GAL4 reporter, mRNA. The method, boiled down: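 HepG2 cells transiently transfected with multiplexed GAL4-UAS reporter units; ERa activity read via exogenous chimeric NR-Gal4 protein. After 24 hour compound exposure, reporter mRNA measured by RT-PCR with 6-FAM labelling and capillary electrophoresis; gain-of-signal fitted relative to DMSO.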

In test [14] the target is Steroid hormone receptor ERR1 (Homo sapiens) (UniProt P11474). The experiment in a line: ATG_ERRa_TRANS: Attagene TRANS-FACTORIAL HepG2 Assay for human Estrogen-Related Receptor alpha (ERRa) (AID 2282971; active means hit-call score of the fitted dose curve at least 0.9, where 1 is the maximum). As to conditions: HepG2 Attagene TRANS reporter, ERRa transactivation. The essentials: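 HepG2 cells transiently transfected with multiplexed GAL4-UAS reporter units reading chimeric ERRa-Gal4 activity; 24 h compound exposure. Reporter mRNA measured by RT-PCR, 6-FAM labelling, HpaI digest and capillary electrophoresis; gain of signal fitted versus DMSO baseline.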
Sequence of Steroid hormone receptor ERR1 (Homo sapiens) (P11474 whole entry, looked up, the tested form may be a part): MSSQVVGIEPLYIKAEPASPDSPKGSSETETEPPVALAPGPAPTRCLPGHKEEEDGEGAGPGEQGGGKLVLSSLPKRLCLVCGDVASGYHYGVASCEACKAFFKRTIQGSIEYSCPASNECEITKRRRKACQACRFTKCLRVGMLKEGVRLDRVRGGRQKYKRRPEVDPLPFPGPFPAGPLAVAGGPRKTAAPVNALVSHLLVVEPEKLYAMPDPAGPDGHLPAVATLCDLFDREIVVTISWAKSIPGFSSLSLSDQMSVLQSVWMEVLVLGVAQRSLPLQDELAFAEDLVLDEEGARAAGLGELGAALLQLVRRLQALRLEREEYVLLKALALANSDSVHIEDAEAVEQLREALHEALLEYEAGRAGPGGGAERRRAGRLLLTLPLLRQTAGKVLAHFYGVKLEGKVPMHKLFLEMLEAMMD

The target of test [15] is X-box-binding protein 1 (Homo sapiens) (UniProt P17861). The experiment in a line: ATG_Xbp1_CIS: Attagene CIS-FACTORIAL HepG2 Assay for human X-box Binding Protein 1 (XBP1) (AID 2282972). As to conditions: HepG2 XBP1 cis-element reporter, Attagene multiplex; actives raise or lower the signal. The essentials: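 HepG2, transient MRTU transfection (cis-promoter driven), 24 h compound exposure. Total RNA → oligo(dT) RT → PCR → 6-FAM labeling → HpaI cut → CE. Bidirectional fit vs DMSO.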
Sequence of X-box-binding protein 1 (Homo sapiens) (P17861 whole entry, looked up): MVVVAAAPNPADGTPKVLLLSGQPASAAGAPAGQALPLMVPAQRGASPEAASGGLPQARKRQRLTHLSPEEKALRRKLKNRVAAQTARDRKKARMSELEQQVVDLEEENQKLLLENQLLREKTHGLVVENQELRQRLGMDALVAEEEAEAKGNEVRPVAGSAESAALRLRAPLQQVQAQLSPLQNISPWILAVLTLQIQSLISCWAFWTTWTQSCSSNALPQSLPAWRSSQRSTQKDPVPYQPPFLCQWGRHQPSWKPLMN

A short description of test [16]: ATG_M_19_TRANS: Attagene TRANS-FACTORIAL HepG2 Assay for M19 Transcription Factor (Internal Marker) (AID 2282974; active means hit-call score of the fitted dose curve at least 0.9, where 1 is the maximum). The conditions noted are these: HepG2 Attagene TRANS-FACTORIAL M19 internal marker reporter. The essentials:
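Fluorescence of 6-FAM-labelled reporter cDNA fragments, separated by capillary electrophoresis, served as the readout. These derived from HepG2 cells carrying transfected GAL4-UAS reporter units after 24 h dosing, with DMSO as negative control.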

In test [17] the target is Nuclear receptor subfamily 1 group I member 3 (Homo sapiens) (UniProt Q14994). The experiment in a line: ATG_CAR_TRANS: Attagene TRANS-FACTORIAL HepG2 Assay for human Constitutive Androstane Receptor (CAR) (AID 2282969; active means hit-call score of the fitted dose curve at least 0.9, where 1 is the maximum;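 further: activators raise reporter mRNA above DMSO so AC50 marks induction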). The conditions noted are these: HepG2 Attagene TRANS-FACTORIAL CAR reporter. The method, boiled down: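 HepG2 cells transiently transfected with GAL4-UAS reporter units; TRANS format reads activity of exogenous chimeric NR-Gal4 protein. After 24 h dosing, reporter mRNA quantified by RT-PCR, 6-FAM labelling and capillary electrophoresis; gain of signal fitted against DMSO.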
Sequence of Nuclear receptor subfamily 1 group I member 3 (Homo sapiens) (Q14994 whole entry, looked up, the tested form may be a part): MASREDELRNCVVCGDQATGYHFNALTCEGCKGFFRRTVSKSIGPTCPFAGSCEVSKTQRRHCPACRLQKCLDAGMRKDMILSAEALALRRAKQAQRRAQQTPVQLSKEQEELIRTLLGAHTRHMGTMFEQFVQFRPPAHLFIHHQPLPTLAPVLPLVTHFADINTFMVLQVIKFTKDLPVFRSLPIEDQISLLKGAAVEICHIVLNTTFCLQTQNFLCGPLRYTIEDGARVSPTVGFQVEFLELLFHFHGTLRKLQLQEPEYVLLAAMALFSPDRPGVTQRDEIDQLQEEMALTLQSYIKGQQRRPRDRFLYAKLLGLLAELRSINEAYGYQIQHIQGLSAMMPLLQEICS

Test [18] can be described thus: ATG_GAL4_TRANS: Attagene TRANS-FACTORIAL HepG2 Assay for GAL4 (Internal Marker) (AID 2282976; active means hit-call score of the fitted dose curve at least 0.9, where 1 is the maximum). As to conditions: HepG2 Attagene TRANS GAL4 internal marker reporter. The method, boiled down:
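HepG2 cells transiently transfected with multiplexed GAL4-UAS reporter constructs were dosed for 24 h. Reporter mRNA was measured by RT-PCR, 6-FAM primer extension, HpaI digestion and capillary electrophoresis, and gain of signal was fitted relative to DMSO.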

Test [19] deals with Estrogen-related receptor gamma (Homo sapiens) (UniProt P62508). The test is described as follows: ATG_ERRg_TRANS: Attagene TRANS-FACTORIAL HepG2 Assay for human Estrogen-Related Receptor gamma (ERRg) (AID 2282977; active means hit-call score of the fitted dose curve at least 0.9, where 1 is the maximum;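 further: hits increase reporter signal over DMSO so potencies reflect activators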). As to conditions: HepG2 Attagene TRANS reporter, ERRg transactivation. The method, boiled down:
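Transfect HepG2 with multiple GAL4-UAS reporter transcription units; dose chemicals 24 h; isolate RNA, reverse-transcribe with oligo(dT), PCR-amplify, label with 6-FAM, digest with HpaI; size fragments by capillary electrophoresis. DMSO serves as negative control.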

Values joined by “and” are separate entries in the source; they are usually repeats but may differ in a detail not shown here. Identical values can stand only once. Inconclusive results are not listed. The source holds several records for some structures; these can differ, active in one and inactive in another. Active and inactive are the calls of the source. How the source made its calls, unless noted: active means hit-call score of the fitted dose curve at least 0.9, where 1 is the maximum; inactive means score below 0.9.

Sequence of Transcription factor Sp1 (Homo sapiens) (P08047 whole entry, looked up): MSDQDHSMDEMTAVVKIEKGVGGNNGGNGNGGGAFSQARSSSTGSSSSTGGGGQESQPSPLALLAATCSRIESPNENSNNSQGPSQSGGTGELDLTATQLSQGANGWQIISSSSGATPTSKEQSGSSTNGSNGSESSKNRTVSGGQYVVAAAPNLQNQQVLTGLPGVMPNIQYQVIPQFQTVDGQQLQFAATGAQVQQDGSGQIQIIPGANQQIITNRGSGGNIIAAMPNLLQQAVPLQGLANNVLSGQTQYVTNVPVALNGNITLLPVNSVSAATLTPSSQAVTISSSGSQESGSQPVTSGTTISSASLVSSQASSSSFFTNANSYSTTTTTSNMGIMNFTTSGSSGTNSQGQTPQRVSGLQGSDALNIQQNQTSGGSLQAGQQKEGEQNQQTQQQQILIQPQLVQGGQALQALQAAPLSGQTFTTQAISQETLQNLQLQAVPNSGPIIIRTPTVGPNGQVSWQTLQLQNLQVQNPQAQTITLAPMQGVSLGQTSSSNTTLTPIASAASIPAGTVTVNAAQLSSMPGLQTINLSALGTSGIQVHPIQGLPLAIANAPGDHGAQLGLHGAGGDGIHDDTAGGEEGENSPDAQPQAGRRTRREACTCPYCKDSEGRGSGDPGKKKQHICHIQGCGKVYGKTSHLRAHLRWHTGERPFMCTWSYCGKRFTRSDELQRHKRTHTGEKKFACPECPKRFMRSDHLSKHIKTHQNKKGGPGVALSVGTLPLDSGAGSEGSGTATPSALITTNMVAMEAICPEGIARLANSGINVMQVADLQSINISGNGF
Sequence of Estrogen receptor (Homo sapiens) (P03372 whole entry, looked up, the tested form may be a part): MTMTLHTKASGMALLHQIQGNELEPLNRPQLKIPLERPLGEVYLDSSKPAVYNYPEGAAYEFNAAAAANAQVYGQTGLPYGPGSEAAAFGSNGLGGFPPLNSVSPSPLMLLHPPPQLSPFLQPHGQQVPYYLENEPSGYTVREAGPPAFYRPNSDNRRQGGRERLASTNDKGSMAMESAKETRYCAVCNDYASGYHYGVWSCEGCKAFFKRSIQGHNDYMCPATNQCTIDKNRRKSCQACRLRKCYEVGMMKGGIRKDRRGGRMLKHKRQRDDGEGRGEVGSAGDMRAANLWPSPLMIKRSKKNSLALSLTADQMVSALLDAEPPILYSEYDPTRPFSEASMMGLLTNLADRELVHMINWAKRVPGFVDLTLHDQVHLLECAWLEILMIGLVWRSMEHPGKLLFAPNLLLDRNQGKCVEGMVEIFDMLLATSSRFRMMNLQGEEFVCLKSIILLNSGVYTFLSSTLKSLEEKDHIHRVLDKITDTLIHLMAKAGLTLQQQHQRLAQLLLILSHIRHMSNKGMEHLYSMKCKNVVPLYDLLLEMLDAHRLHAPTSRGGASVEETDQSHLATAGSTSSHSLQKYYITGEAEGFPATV
Sequence of Estrogen-related receptor gamma (Homo sapiens) (P62508 whole entry, looked up, the tested form may be a part): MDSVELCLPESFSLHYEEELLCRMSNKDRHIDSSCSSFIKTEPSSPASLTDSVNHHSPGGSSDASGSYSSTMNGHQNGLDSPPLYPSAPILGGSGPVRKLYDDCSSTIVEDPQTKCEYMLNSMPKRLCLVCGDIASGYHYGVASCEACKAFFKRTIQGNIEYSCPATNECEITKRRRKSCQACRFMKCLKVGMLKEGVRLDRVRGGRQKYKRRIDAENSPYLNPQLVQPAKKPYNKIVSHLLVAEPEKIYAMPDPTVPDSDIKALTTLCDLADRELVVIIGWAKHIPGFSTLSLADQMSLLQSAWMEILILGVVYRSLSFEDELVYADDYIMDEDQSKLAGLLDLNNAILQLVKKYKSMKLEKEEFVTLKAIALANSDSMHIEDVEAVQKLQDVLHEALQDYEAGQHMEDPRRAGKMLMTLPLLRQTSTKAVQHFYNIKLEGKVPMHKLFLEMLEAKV

Consider `C=C(c1ccc(C(=O)O)cc1)c1cc2c(cc1C)C(C)(C)CCC2(C)C`, for which the AC50 (commonly the concentration at which the activity in the assay is half-maximal) is 0.154 µM (active) in test [1]; 9.14 nM (active) and 19.3 nM (active) in test [2]; 2.2 µM (active) in [3]; 32.9 µM (active) in test [5]; 11.1 µM (active) and 29.8 µM (active) in [8]; 13.7 µM (active) in test [9]. Moreover, the AC50 in [10] is 30.4 µM (active); in test [12], 2.11 µM (active); in test [13] it was 31.2 µM (active); in test [15], 16.9 µM (active). In addition, the result in test [1], in test [3], in test [4], in test [5], in [6] and in [7] was inactive. The compound was called inactive in [9], in test [10], in test [11], in [12], in test [13] and in test [14]. The compound was classed as inactive in test [15] and in [16].
On to `O=C(O)c1cccc(C(=O)O)n1`, for which the compound was called inactive in [1], in [2], in [3], in test [4], in test [5] and in [6]. Further, the result in [7], in test [8], in test [9], in [10], in test [11] and in test [12] was inactive. In addition, the compound was called inactive in [17], in [13], in test [14], in test [15], in [18] and in [19].
As for `Cc1ccccc1C(OCCN(C)C)c1ccccc1` (configuration not stated), the AC50 in test [1] is 27 µM (active); in test [15], 124 µM (active). Also, the outcome in test [1], in test [2], in test [3], in test [4], in test [5] and in test [8] was inactive. Further, the compound was classed as inactive in test [9], in test [10], in [11], in test [17], in [14] and in [15]. In test [18], the compound was classed as inactive.
